Where “and” joins values, the source holds several entries; their conditions need not be identical. Equal values may be shown once. Screen size: about 5,500 compounds; about 2,000 (36%) were called active. Not shown: some 18% with an inconclusive outcome. No stated cut-off is given here; in the data, active means normalized growth mostly below about 0.91 (no sharp cut-off); inconclusive means no clear call, values can overlap the other calls; inactive means mostly above about 0.92. Some of the results follow.
Assay: chemical genetic growth profiling, strain panel (AID 1159580);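 further: tested at 20 µM; growth read once vehicle control cultures reached saturation at 30 °C; 1 = growth at the plate median or of vehicle wells; lower values mean less growth of the strain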
Settings: growth OD

Measured: normalized growth

CC(N=C(NC#N)Nc1ccncc1)C(C)(C)C (stereo not drawn)
inactive: S. cerevisiae deletion strains, locus YJR043C, strain POL32, hits give low values 1.02 | S. cerevisiae deletion strains, locus YJR075W, strain HOC1, hits give low values 1.03 | S. cerevisiae deletion strains, locus YKL009W, strain mrt4, hits give low values 1.04 | S. cerevisiae deletion strains, locus YKL068W, hits give low values 1.01 | S. cerevisiae deletion strains, locus YKL085W, strain MDH1 (second series), hits give low values 1.01 | S. cerevisiae deletion strains, locus YKL085W, strain MDH1, hits give low values 1.01 | S. cerevisiae deletion strains, locus YKL160W, strain elf1, hits give low values 0.97 | S. cerevisiae deletion strains, locus YKL190W, strain CNB1, hits give low values 1.01 | S. cerevisiae deletion strains, locus YKR001C, strain vps1, hits give low values 1.02 | S. cerevisiae deletion strains, locus YKR026C, strain gcn3, hits give low values 0.978 | S. cerevisiae deletion strains, locus YKR091W, strain srl3, hits give low values 0.993 | S. cerevisiae deletion strains, locus YLL001W, strain dnm1, hits give low values 0.956 | S. cerevisiae deletion strains, locus YLL026W, hits give low values 0.968 | S. cerevisiae deletion strains, locus YLL041C, strain sdh2, hits give low values 0.982 | S. cerevisiae deletion strains, locus YLR027C, strain aat2, hits give low values 0.967 | S. cerevisiae deletion strains, locus YLR039C, strain RIC1, hits give low values 1.02 | S. cerevisiae deletion strains, locus YLR058C, strain SHM2, hits give low values 1.01 | S. cerevisiae deletion strains, locus YLR102C, strain apc9, hits give low values 1.02 | S. cerevisiae deletion strains, locus YLR221C, strain rsa3, hits give low values 1.02 | S. cerevisiae deletion strains, locus YLR258W, strain gsy2, hits give low values 1.01 | S. cerevisiae deletion strains, locus YLR262C, strain YPT6 (second series), hits give low values 0.947 | S. cerevisiae deletion strains, locus YLR262C, strain YPT6, hits give low values 1.04 | S. cerevisiae deletion strains, locus YLR268W, strain sec22, hits give low values 1.06 | S. cerevisiae deletion strains, locus YLR320W, strain mms22, hits give low values 1.02 | S. cerevisiae deletion strains, locus YLR330W, strain CHS5, hits give low values 1.01 | S. cerevisiae deletion strains, locus YLR342W, strain FKS1 (second series), hits give low values 0.984 | S. cerevisiae deletion strains, locus YLR342W, strain FKS1, hits give low values 0.945 | S. cerevisiae deletion strains, locus YLR357W, strain rsc2, hits give low values 0.957 | S. cerevisiae deletion strains, locus YLR370C, strain arc18, hits give low values 0.972 | S. cerevisiae deletion strains, locus YLR371W, strain rom2, hits give low values 1.04 | S. cerevisiae deletion strains, locus YLR384C, strain iki3, hits give low values 0.968 | S. cerevisiae deletion strains, locus YLR418C, strain cdc73, hits give low values 1.04 | S. cerevisiae deletion strains, locus YML016C, strain PPZ1, hits give low values 1 | S. cerevisiae deletion strains, locus YML032C, strain rad52, hits give low values 1.03 | S. cerevisiae deletion strains, locus YML120C, strain ndi1, hits give low values 0.964 | S. cerevisiae deletion strains, locus YML124C, strain tub3, hits give low values 1.01 | S. cerevisiae deletion strains, locus YMR058W, strain fet3, hits give low values 0.978 | S. cerevisiae deletion strains, locus YMR078C, strain ctf18, hits give low values 1.02 | S. cerevisiae deletion strains, locus YMR125W, strain sto1, hits give low values 0.984 | S. cerevisiae deletion strains, locus YMR129W, hits give low values 0.981 | S. cerevisiae deletion strains, locus YMR205C, strain PFK2, hits give low values 0.984 | S. cerevisiae deletion strains, locus YMR223W, strain ubp8, hits give low values 0.994 | S. cerevisiae deletion strains, locus YMR231W, strain pep5, hits give low values 1 | S. cerevisiae deletion strains, locus YMR263W, strain SAP30, hits give low values 1.04 | S. cerevisiae deletion strains, locus YMR307W, strain GAS1, hits give low values 0.992 and 1.03 | S. cerevisiae deletion strains, locus YNL067W, strain RPL9B, hits give low values 1.04 | S. cerevisiae deletion strains, locus YNL071W, strain lat1, hits give low values 0.988 | S. cerevisiae deletion strains, locus YNL128W, strain TEP1, hits give low values 1.02 | S. cerevisiae deletion strains, locus YNL153C, strain GIM3, hits give low values 1.02 | S. cerevisiae deletion strains, locus YNL175C, strain NOP13, hits give low values 1 | S. cerevisiae deletion strains, locus YNL197C, strain WHI3, hits give low values 0.977 | S. cerevisiae deletion strains, locus YNL209W, strain ssb2, hits give low values 0.993 | S. cerevisiae deletion strains, locus YNL224C, strain SQS1, hits give low values 0.992 | S. cerevisiae deletion strains, locus YNL233W, strain BNI4, hits give low values 1.02 | S. cerevisiae deletion strains, locus YNL248C, strain rpa49, hits give low values 1.02 | S. cerevisiae deletion strains, locus YNL250W, strain rad50, hits give low values 1.01 | S. cerevisiae deletion strains, locus YNL271C, strain bni1, hits give low values 1.02 | S. cerevisiae deletion strains, locus YNL298W, strain CLA4, hits give low values 1.02 | S. cerevisiae deletion strains, locus YNL307C, strain MCK1, hits give low values 1.02 | S. cerevisiae deletion strains, locus YNL322C, strain KRE1 (second series), hits give low values 0.982 | S. cerevisiae deletion strains, locus YNL322C, strain KRE1, hits give low values 1.02 and 1 | S. cerevisiae deletion strains, locus YNR049C, strain mso1, hits give low values 0.986 | S. cerevisiae deletion strains, locus YNR052C, strain pop2, hits give low values 1.01 | S. cerevisiae deletion strains, locus YOL006C, strain TOP1, hits give low values 1.08 | S. cerevisiae deletion strains, locus YOL012C, strain htz1 1.52 | S. cerevisiae deletion strains, locus YOL147C, strain pex11, hits give low values 1.01 | S. cerevisiae deletion strains, locus YOR001W, strain rrp6, hits give low values 0.957 | S. cerevisiae deletion strains, locus YOR061W, strain CKA2, hits give low values 0.999 | S. cerevisiae deletion strains, locus YOR069W, strain VPS5, hits give low values 1.01 | S. cerevisiae deletion strains, locus YOR070C, strain gyp1, hits give low values 0.996 | S. cerevisiae deletion strains, locus YOR080W, strain dia2, hits give low values 0.963 | S. cerevisiae deletion strains, locus YOR083W, strain WHI5 (second series), hits give low values 0.984 | S. cerevisiae deletion strains, locus YOR083W, strain WHI5, hits give low values 0.956 | S. cerevisiae deletion strains, locus YOR106W, strain vam3, hits give low values 0.964 | S. cerevisiae deletion strains, locus YOR136W, strain idh2, hits give low values 1.01 | S. cerevisiae deletion strains, locus YOR144C, strain elg1, hits give low values 1.02 | S. cerevisiae deletion strains, locus YOR184W, strain ser1, hits give low values 1.03 | S. cerevisiae deletion strains, locus YOR265W, strain rbl2, hits give low values 0.98 | S. cerevisiae deletion strains, locus YOR270C, strain vph1, hits give low values 0.997 | S. cerevisiae deletion strains, locus YOR290C, strain snf2, hits give low values 1.01 | S. cerevisiae deletion strains, locus YOR316C, strain cot1, hits give low values 1.02 | S. cerevisiae deletion strains, locus YPL051W, strain arl3, hits give low values 0.985 | S. cerevisiae deletion strains, locus YPL055C, strain LGE1, hits give low values 1.03 | S. cerevisiae deletion strains, locus YPL078C, strain atp4, hits give low values 0.919 | S. cerevisiae deletion strains, locus YPL106C, strain sse1, hits give low values 0.945 | S. cerevisiae deletion strains, locus YPL240C, strain hsp82, hits give low values 0.972 | S. cerevisiae deletion strains, locus YPL241C, strain CIN2, hits give low values 1 | S. cerevisiae deletion strains, locus YPR119W, strain clb2, hits give low values 1.02 | S. cerevisiae deletion strains, locus YPR141C, strain kar3, hits give low values 1.01 | S. cerevisiae deletion strains, locus YPR163C, strain tif3, hits give low values 1.03 | S. cerevisiae deletion strains, locus YPR167C, strain met16, hits give low values 1.02 | S. cerevisiae deletion strains, strain wtn01, hits give low values 1.05 | S. cerevisiae strains, strain wild type, hits give low values 1.01

— PubChem BioAssay AID1159580 (chemical genetic matrix, 2015)
